According to PubChem BioAssay (EPA / NIEHS):
Several values for one entry are separate records, joined by “and”; a condition that tells them apart may be missing. Identical values can stand only once. Where a structure was tested more than once in an assay, its records may differ in their call. Activity calls are given as the source filed them. The calls were made as follows: active = hit-call score of the fitted dose curve at least 0.9, where 1 is the maximum; inactive = score below 0.9.

Legend:
[1] = read-out: Vascular cell adhesion molecule 1 (VCAM1), VCAM1 (gene 7412); test: BSK_CASM3C_VCAM1: BioMAP Diversity Plus: CASM3C Assay for Vascular cell adhesion molecule 1 (VCAM1) Biomarker Activity (AID 2283055); conditions: primary human coronary artery smooth muscle cells; actives raise or lower the signal;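 also: VCAM-1 protein level quantified by ELISA on the cells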
[2] = read-out: Collagen III, COL3A1 (gene 1281); test: BSK_hDFCGF_CollagenIII: BioMAP Diversity Plus: hDFCGF Assay for Collagen III Biomarker Activity (AID 2283056); conditions: primary human foreskin fibroblasts; actives raise or lower the signal
Procedure, shortened: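 Human foreskin fibroblast primary cultures sampled 24 h after dosing; Collagen III quantified by ELISA. Signal fitted bidirectionally against DMSO baseline.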

[3] = read-out: Epidermal growth factor receptor (EGFR), EGFR (gene 1956); test: BSK_hDFCGF_EGFR: BioMAP Diversity Plus: hDFCGF Assay for Epidermal growth factor receptor (EGFR) Biomarker Activity (AID 2283057); conditions: primary human foreskin fibroblasts; actives raise or lower the signal
Procedure, shortened: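 ELISA readout of EGFR on human dermal fibroblasts (primary foreskin cells), 24 h post-dosing; bidirectional curve fit vs DMSO baseline, gain or loss of signal scored.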

[4] = read-out: Interleukin-8 (IL8), CXCL8 (gene 3576); test: BSK_hDFCGF_IL8: BioMAP Diversity Plus: hDFCGF Assay for Interleukin-8 (IL8) Biomarker Activity (AID 2283058); conditions: primary human foreskin fibroblasts; actives raise or lower the signal
Procedure, shortened: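 Primary human foreskin fibroblasts (hDFCGF system) dosed with chemical; IL-8 measured by ELISA 24 hours later. Bidirectional curve fitting relative to DMSO baseline; cytotoxicity tracked in parallel cultures by SRB total protein staining.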

[5] = BSK_hDFCGF_Proliferation: Cell Proliferation Assessment in the BioMAP Diversity Plus: hDFCGF Assay (AID 2283059); conditions: primary human foreskin fibroblasts;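 also: curves fitted for both rise and fall of signal versus DMSO baseline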
Procedure, shortened: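 Steps: dose primary human dermal fibroblasts (foreskin); […] fix in 10% TCA; stain with 0.1% SRB; read 560 nm; fit gain or loss of signal against DMSO.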

[6] = BSK_hDFCGF_SRB: Viability Assessment in the BioMAP Diversity Plus: hDFCGF Assay (AID 2283061); conditions: primary human foreskin fibroblasts;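 also: cells exposed to compound for 24 h before the read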
Procedure, shortened: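 Human foreskin fibroblasts in 96-well plates were treated 24 h. Total protein was measured by 0.1% SRB staining after 10% TCA fixation, read at 560 nm. Data were fitted bidirectionally against DMSO.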

[7] = read-out: TIMP metallopeptidase inhibitor 1 (TIMP1), TIMP1 (gene 7076); test: BSK_hDFCGF_TIMP1: BioMAP Diversity Plus: hDFCGF Assay for TIMP metallopeptidase inhibitor 1 (TIMP1) Biomarker Activity (AID 2283062); conditions: primary human foreskin fibroblasts; actives raise or lower the signal
Procedure, shortened: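 Human foreskin fibroblast primary cultures dosed for 24 h; secreted/surface TIMP-1 quantified by ELISA. Bidirectional curve fitting against DMSO baseline; cytotoxicity tracked in parallel cultures by SRB total-protein staining.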

[8] = read-out: Monokine induced gamma interferon (MIG), CXCL9 (gene 4283); test: BSK_hDFCGF_MIG: BioMAP Diversity Plus: hDFCGF Assay for Monokine induced gamma interferon (MIG) Biomarker Activity (AID 2283063); conditions: primary human foreskin fibroblasts; actives raise or lower the signal
Procedure, shortened: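 MIG/CXCL9 measured by ELISA 24 h after dosing primary human skin fibroblasts. Activity fitted in both directions against DMSO controls. Cytotoxicity was checked in parallel cultures by SRB staining read at 560 nm.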

[9] = read-out: Matrix Metallopeptidase 1 (MMP1), MMP1 (gene 4312); test: BSK_hDFCGF_MMP1: BioMAP Diversity Plus: hDFCGF Assay for Matrix Metallopeptidase 1 (MMP1) Biomarker Activity (AID 2283064); conditions: primary human foreskin fibroblasts; actives raise or lower the signal
Procedure, shortened: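 MMP1 levels quantified by ELISA 24 h after dosing human dermal fibroblast cultures, with parallel SRB total-protein staining for overt cytotoxicity. Data fitted in both directions against DMSO baseline.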

[10] = read-out: Vascular cell adhesion molecule 1 (VCAM1), VCAM1 (gene 7412); test: BSK_hDFCGF_VCAM1: BioMAP Diversity Plus: hDFCGF Assay for Vascular cell adhesion molecule 1 (VCAM1) Biomarker Activity (AID 2283065); conditions: primary human foreskin fibroblasts; actives raise or lower the signal;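 also: VCAM-1 protein level quantified by ELISA after 24 h chemical exposure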
Procedure, shortened: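 Human foreskin fibroblast primary cells dosed with chemical, VCAM-1 measured by ELISA at 24 h. Bidirectional curve fitting relative to DMSO as negative control/baseline.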

[11] = read-out: Plasminogen activator inhibitor-1 (PAI1), SERPINE1 (gene 5054); test: BSK_hDFCGF_PAI1: BioMAP Diversity Plus: hDFCGF Assay for Plasminogen activator inhibitor-1 (PAI1) Biomarker Activity (AID 2283066); conditions: primary human foreskin fibroblasts; actives raise or lower the signal
Procedure, shortened: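 ELISA readout of PAI-1 from primary human skin fibroblast cultures, 24 h after compound addition. Gain or loss of signal was fitted bidirectionally against DMSO baseline.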

[12] = read-out: Intercellular Adhesion Molecule 1 (ICAM1), ICAM1 (gene 3383); test: BSK_KF3CT_ICAM1: BioMAP Diversity Plus: KF3CT Assay for Intercellular Adhesion Molecule 1 (ICAM1) Biomarker Activity (AID 2283067); conditions: primary human keratinocytes with fibroblasts; actives raise or lower the signal
Procedure, shortened: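 Human keratinocyte–foreskin fibroblast co-culture was treated for 24 h. Cell-surface ICAM-1 was quantified by ELISA, fitted bidirectionally relative to DMSO. Cytotoxicity was checked in parallel cultures by SRB total-protein staining.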

[13] = read-out: Interferon-gamma inducible Protein 10 (IP10), CXCL10 (gene 3627); test: BSK_KF3CT_IP10: BioMAP Diversity Plus: KF3CT Assay for Interferon-gamma inducible Protein 10 (IP10) Biomarker Activity (AID 2283068); conditions: primary human keratinocytes with fibroblasts; actives raise or lower the signal
Procedure, shortened: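 KF3CT co-culture (keratinocytes + foreskin fibroblasts), 24 h compound, IP-10 by ELISA; bidirectional fit vs DMSO baseline.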

[14] = BSK_KF3CT_SRB: Viability Assessment in the BioMAP Diversity Plus: KF3CT Assay (AID 2283069); conditions: primary human keratinocytes with fibroblasts;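 also: total protein by sulforhodamine B staining as a cytotoxicity measure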
Procedure, shortened: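 Cytotoxicity was gauged by SRB staining (0.1% SRB, 10% TCA fixation, 560 nm) of parallel cultures at 24 h. The cells were primary human skin keratinocytes co-cultured with fibroblasts, and activity was fitted in both directions against DMSO.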

[15] = read-out: Interleukin-1 alpha (IL1a), IL1A (gene 3552); test: BSK_KF3CT_IL1a: BioMAP Diversity Plus: KF3CT Assay for Interleukin-1 alpha (IL1a) Biomarker Activity (AID 2283070); conditions: primary human keratinocytes with fibroblasts; actives raise or lower the signal
Procedure, shortened: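 IL-1a was detected by ELISA 24 h after chemical treatment of a co-culture of human skin keratinocytes and foreskin fibroblasts. Gain or loss of signal was fitted against the DMSO baseline.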

[16] = read-out: TIMP metallopeptidase inhibitor 2 (TIMP2), TIMP2 (gene 7077); test: BSK_KF3CT_TIMP2: BioMAP Diversity Plus: KF3CT Assay for TIMP metallopeptidase inhibitor 2 (TIMP2) Biomarker Activity (AID 2283071); conditions: primary human keratinocytes with fibroblasts; actives raise or lower the signal
Procedure, shortened: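 ELISA readout of TIMP-2 in keratinocyte plus foreskin fibroblast co-cultures (human skin primary cells), 24 h post-dose. Gain or loss of signal fitted relative to DMSO.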

[17] = read-out: C-C motif chemokine 2 (Homo sapiens) (UniProt P13500); test: BSK_KF3CT_MCP1: BioMAP Diversity Plus: KF3CT Assay for Monocyte Chemoattractant Protein 1 (MCP1/CCL2) Biomarker Activity (AID 2283073); conditions: primary human keratinocytes with fibroblasts; actives raise or lower the signal
Procedure, shortened: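 Human keratinocyte–foreskin fibroblast co-culture; MCP-1 measured by ELISA 24 h after dosing. Bidirectional fit vs DMSO; cytotoxicity tracked by SRB total protein in parallel cultures.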

[18] = read-out: Matrix Metallopeptidase 9 (MMP9), MMP9 (gene 4318); test: BSK_KF3CT_MMP9: BioMAP Diversity Plus: KF3CT Assay for Matrix Metallopeptidase 9 (MMP9) Biomarker Activity (AID 2283074); conditions: primary human keratinocytes with fibroblasts; actives raise or lower the signal;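 also: MMP9 protein level quantified by ELISA in the co-culture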
Procedure, shortened: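 MMP-9 quantified by ELISA after 24 h chemical treatment of primary human skin keratinocyte/fibroblast co-cultures; gain or loss fitted against DMSO, with parallel SRB staining (0.1% SRB, 560 nm) for overt cytotoxicity.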

[19] = read-out: urokinase plasminogen activator (uPA), PLAU (gene 5328); test: BSK_KF3CT_uPA: BioMAP Diversity Plus: KF3CT Assay for urokinase plasminogen activator (uPA) Biomarker Activity (AID 2283075); conditions: primary human keratinocytes with fibroblasts; actives raise or lower the signal
Procedure, shortened: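 ELISA read-out of uPA 24 h after dosing human skin keratinocytes co-cultured with foreskin fibroblasts. Signal change fitted both ways relative to DMSO; sulforhodamine B on parallel cultures marks overt cytotoxicity.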

CD40, CD40 (gene 958) = test: BSK_LPS_CD40: BioMAP Diversity Plus: LPS Assay for CD40 Biomarker Activity (AID 2283076); conditions: primary human HUVEC with PBMC; actives raise or lower the signal
Procedure, shortened: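 HUVEC plus PBMC co-culture stimulated with LPS; CD40 quantified by ELISA 24 h after compound dosing. Fitting was bidirectional relative to DMSO. SRB staining of parallel cultures flagged overt cytotoxicity.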

[20] = read-out: E-selectin (Homo sapiens) (UniProt P16581); test: BSK_LPS_Eselectin: BioMAP Diversity Plus: LPS Assay for Eselectin Biomarker Activity (AID 2283077); conditions: primary human HUVEC with PBMC; actives raise or lower the signal
Procedure, shortened: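 Human umbilical vein endothelial cells co-cultured with PBMC under LPS stimulation; cell-surface E-selectin measured by ELISA 24 h after dosing. Change in either direction versus DMSO, with SRB total-protein staining in parallel cultures for cytotoxicity.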

Measured: AC50

Sequence of E-selectin (Homo sapiens) (P16581 whole entry, looked up): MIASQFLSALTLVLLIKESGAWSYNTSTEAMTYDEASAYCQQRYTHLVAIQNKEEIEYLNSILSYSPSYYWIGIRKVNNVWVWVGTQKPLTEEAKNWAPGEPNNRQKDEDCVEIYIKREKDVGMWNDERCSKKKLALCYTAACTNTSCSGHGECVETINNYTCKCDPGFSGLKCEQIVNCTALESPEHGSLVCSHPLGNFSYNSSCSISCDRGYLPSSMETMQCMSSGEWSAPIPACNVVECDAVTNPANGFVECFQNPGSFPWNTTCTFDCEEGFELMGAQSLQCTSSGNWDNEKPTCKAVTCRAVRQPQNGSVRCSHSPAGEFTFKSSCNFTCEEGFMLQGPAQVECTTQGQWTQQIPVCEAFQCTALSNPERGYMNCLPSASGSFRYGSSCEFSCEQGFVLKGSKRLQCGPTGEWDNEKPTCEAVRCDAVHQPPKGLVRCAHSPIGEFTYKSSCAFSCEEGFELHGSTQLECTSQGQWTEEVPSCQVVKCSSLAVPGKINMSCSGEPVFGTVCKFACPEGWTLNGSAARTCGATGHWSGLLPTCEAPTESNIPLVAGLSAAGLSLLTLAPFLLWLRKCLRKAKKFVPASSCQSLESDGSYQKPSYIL

[Cd+2].[Cl-].[Cl-]
inactive: [3] | [6] | CD40, CD40 (gene 958)
active: [1] 4.05 µM and 3.51 µM | [2] 3.57 µM and 4.55 µM | [3] 0.156 µM | [4] 24.2 µM and 23 µM | [5] 919 nM and 655 nM | [7] 1.12 µM and 1.63 µM | [8] 9.86 µM and 5.69 µM | [9] 3.97 µM and 4.18 µM | [10] 1.9 µM and 2.23 µM | [11] 601 nM and 305 nM | [12] 29.2 µM and 27.5 µM | [13] 35.2 µM and 33.4 µM | [14] 32.4 µM and 32.1 µM | [15] 33.8 µM and 30.1 µM | [16] 28.2 µM and 20 µM | [17] 20 µM and 14.1 µM | [18] 16.2 µM and 20.5 µM | [19] 32.6 µM and 35.8 µM | CD40, CD40 (gene 958) 13.1 µM | [20] 32.8 µM and 35.4 µM
